Bioassay records as filed in PubChem BioAssay.
rCAG binder: binders of r(CAG) RNA repeats, primary screen, biochemical, fluorescence. 1.3% of 370,000 active. r(CAG) RNA repeat, TO-PRO-1 dye displacement fluorescence. AID 651821, 2012. inhibition, % at 3 µM;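 active means inhibition above the plate cutoff, the mean of all test compounds on that plate plus 3 SD, cut at about 35% in these data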;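 further: 0% = DMSO alone and 100% = 100 µM mitoxantrone as full dye displacement; higher means more dye released from RNA so lower well fluorescence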
sPLA2-III inh: human group III sPLA2 inhibitors, primary screen, biochemical, QFRET, BODIPY PC-A2 liposome substrate; Group 3 secretory phospholipase A2 (Homo sapiens), Q9NZ20; inhibition, % at 12.2 µM; 0.56% of 370,000 active; QFRET BODIPY PC-A2 liposome hydrolysis, fluorescence;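 active means inhibition above mean plus 3 SD of compounds lying within the high and low control bounds, cut at about 19% in these data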;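 further: 0% = median of test compound wells and 100% = no enzyme DMSO wells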
Target sequence (Q9NZ20 whole entry, looked up): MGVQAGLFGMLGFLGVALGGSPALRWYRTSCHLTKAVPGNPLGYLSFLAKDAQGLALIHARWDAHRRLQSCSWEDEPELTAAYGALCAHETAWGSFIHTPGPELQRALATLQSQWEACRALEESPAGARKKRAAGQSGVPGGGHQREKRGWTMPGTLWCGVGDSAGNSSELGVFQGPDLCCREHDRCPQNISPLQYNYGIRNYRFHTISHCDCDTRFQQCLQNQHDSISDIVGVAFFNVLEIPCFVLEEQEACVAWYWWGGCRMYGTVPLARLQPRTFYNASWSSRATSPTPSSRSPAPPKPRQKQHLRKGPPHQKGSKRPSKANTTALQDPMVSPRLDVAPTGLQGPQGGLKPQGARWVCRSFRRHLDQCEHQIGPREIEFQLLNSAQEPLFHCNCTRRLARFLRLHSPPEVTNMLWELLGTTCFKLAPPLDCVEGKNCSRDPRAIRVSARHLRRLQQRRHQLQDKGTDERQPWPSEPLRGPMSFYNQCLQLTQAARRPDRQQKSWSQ
MsrA inhibitor: bovine MsrA enzyme inhibitors, primary screen, biochemical, absorbance, HTS. Methionine sulfoxide reductase A (Bos taurus). purified bovine MsrA, absorbance read-out. inhibition, % at 15.5 µM. 0.75% of 360,000 active. AID 651718, 2012; in the data active means inhibition above about 4.5%;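 further: 0% = vehicle wells with enzyme and 100% = reference inhibitor wells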
PG9 Ab binder: binders of HIV-1 gp120 antibody PG9, primary screen, biochemical, TR-FRET; TR-FRET gp120-PG9 antibody binding; inhibition, % at 6.7 µM; 0.43% of 360,000 active; AID 624416, 2012; in the data active means inhibition above about 8.5%
bovine MsrA act: bovine MsrA enzyme activators, primary screen, biochemical, absorbance, HTS. activation, % at 10.6 µM. purified bovine MsrA, absorbance read-out. 0.3% of 360,000 active; in the data active means activation above about 7.5%;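 further: 0% = vehicle and 100% = reference activator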
rCAG binder conf: small molecules binding CAG repeat RNA – biochemical, fluorescence, confirmation; shares compounds with rCAG binder; r(CAG) RNA repeat, TO-PRO-1 dye displacement fluorescence; inhibition, % at 3 µM; 70% of 4,300 active; AID 652065, 2013;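 active means inhibition above a per-plate cutoff, the mean inhibition of sample wells plus 3 SD, cut at about 35% in these data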;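 further: loss of TO-PRO-1 fluorescence as compound displaces dye from 1x1 AA loop RNA; 0% = DMSO only wells and 100% = 100 µM mitoxantrone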
dCAG dye counter: displacement of TO-PRO-1 from CAG DNA duplex, counter-screen for rCAG RNA repeat binder project, biochemical, fluorescence, TO-PRO-1 dye, d(CAG) DNA oligo; 94% of 4,300 active; d(CAG) DNA oligo TO-PRO-1 dye displacement; shares compounds with rCAG binder; inhibition, % at 3 µM;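 active means inhibition above its plate's cutoff, the mean test-well inhibition plus 3 SD, cut at about 4.8% in these data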;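 further: 0% = DNA dye mix with DMSO and 100% = 100 µM mitoxantrone; hits displace the dye from DNA and so lower well fluorescence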
DNA CAG DR: inhibitors of DNA CAG/GTC TO-PRO-1 complex, dose response, counter-screen for rCAG RNA repeat binder project, biochemical, fluorescence, TO-PRO-1 dye | DNA CAG/GTC duplex TO-PRO-1 dye displacement fluorescence | IC50, µM | shares compounds with rCAG binder | 20% of 250 active; in the data active means IC50 below about 10 µM
An asterisk follows results filed as active; . = no result given. Shown are actives, neighbours in structure and some others; about 3.2% of the full set was active somewhere.

SMILES	rCAG binder	sPLA2-III inh	MsrA inhibitor	PG9 Ab binder	bovine MsrA act	rCAG binder conf	dCAG dye counter	others
O=C(O)c1ccccc1-c1ccccc1C(=O)Nc1ccc2oc(=O)c3ccccc3c2c1	51*	-20	0	-1	-1	51*	14*
N#CCC[C@@H]1CC[C@]2(CCCN(C(=O)c3ccccc3)C2)O1	2	16	.	.	.	.	.
Oc1c(N=Nc2nn[nH]n2)ccc2ccccc12	47*	-9	2	-8	-1	61*	30*
CC(=O)c1c(OCC(=O)O)ccc2c(C)cc(=O)oc12	5	2	1	-1	-4	.	.
COc1cc2c(C(=O)O)c(C)n(-c3ccccc3)c2c2ccccc12	36*	-16	1	0	-4	22	6.1*
CCN(C(=O)c1cc2c(=O)[nH]c3ccc(C)cc3c2s1)c1cccc(C)c1	4	9	1	0	-4	.	.
CC(=O)Nc1ccc(-c2nc3cc(Cl)ccc3o2)cc1	0	-7	-1	0	-5	.	.
CC(C)c1ccc(-c2nc(N3CCCCC3)[nH]c(=O)c2C#N)cc1	3	-7	-1	0	-3	.	.
COc1ccc(/C=C2/SC(=S)N(c3ccc(S(=O)(=O)Nc4nccs4)cc3)C2=O)cc1	73*	-14	2	0	-3	77*	44*
Cc1ccc(-n2nnnc2SCC(=O)NC(C(=O)O)(c2ccccc2)c2ccccc2)cc1C	38*	-16	0	0	-5	38*	10*
S=c1[nH]nc(-c2cc(-c3ccccc3)n[nH]2)n1/N=C/C=C/c1ccccc1	25	15	0	1	0	.	.
Cc1cc(NS(=O)(=O)c2ccc(NC(=O)CCCOc3cccc(C)c3C)cc2)no1	63*	-38	1	-3	-3	62*	17*
F[B-](F)(F)COc1ccccc1	1	7	-2	-1	-10	.	.
CC(C)CNC(=O)c1oc2ccccc2c1COc1ccccc1	2	1	0	-2	-2	.	.
Cc1ccc([C@H]2C(C(=O)O)=CC[C@@H](c3ccc(C(C)C)cc3)N2S(=O)(=O)c2ccc(C)cc2)cc1	88*	-50	-1	1	5	81*	48*
CCN(CC)C(=O)c1oc(=O)c2ccccc2c1-c1ccc(C)cc1	2	8	.	.	.	.	.
O=C(O)CSC(C(=O)Nc1ccc(Br)cc1)c1ccc(Cl)cc1 (stereo not given)	37*	-12	-1	-2	-3	24	5.4*
Cc1sc2nc(CN3CCOCC3)nc(NS(=O)(=O)c3cc(Cl)ccc3Cl)c2c1C	53*	-21	1	-1	6	46*	10*
CC(C)(C)c1ccc(/C=C2\CCn3c2nc2cc(C(=O)O)ccc2c3=O)cc1	.	.	.	.	-7	.	.
CCc1ccc(/C=C/C(=O)c2cc(Br)ccc(=O)c2O)cc1	46*	9	2	-1	-9	54*	25*
COc1ccc(NC(=O)CSc2nc(O)cc(=O)[nH]2)c(OC)c1	47*	6	1	0	-1	4	2
CCCCCCC(=O)Nc1ccc(S(=O)(=O)Nc2onc(C)c2C)cc1	18	5	1	-1	-3	.	.
CCOc1ccc(NS(=O)(=O)c2ccc(NS(=O)(=O)c3ccccc3)cc2)cc1	36*	-65	1	-1	-10	19	2
COc1ccc(-c2cccc3[nH]c4c(c23)CCN2C(=O)[C@H]3[C@H](C)ON(C)[C@H]3C[C@@H]42)cc1	10	-13	0	-1	.	.	.
COC(=O)[C@@H](C)NC(=O)C(Cc1ccc2c(c1)OCO2)NC(C)=O (stereo not given in full)	3	2	.	.	.	.	.
SMILES	rCAG binder	sPLA2-III inh	MsrA inhibitor	PG9 Ab binder	bovine MsrA act	rCAG binder conf	dCAG dye counter	others
COc1cc(NC(=O)c2ccc3c(SCC(=O)O)c4c(nc3c2)CCCC4)cc(OC)c1OC	6	2	-1	-2	-7	.	.
O=c1[nH][nH]c2cc(=O)n(-c3cccc(C(F)(F)F)c3)nc12	59*	0	-1	-5	-5	48*	17*
O=C(CCN1C(=O)/C(=C/c2cccs2)SC1=S)Nc1cccc(C(=O)O)c1	60*	-1	2	-2	0	52*	18*
O=C(Nc1ccc(F)cc1)OCc1cn(Cc2ccc(Cl)cc2)nn1	2	-13	.	.	.	.	.
CCOC(=O)CSC1=NC(=O)/C(=C/c2ccc(Br)cc2)S1	17	-40	3	-2	-4	.	.
COCCn1c(SCc2cc(C(C)=O)ccc2OC)nc2cc(Cl)ccc2c1=O	42*	-3	0	-1	-4	4	4
Cc1ccc(NC(=S)NNC(=O)C2CC2c2ccc(C)cc2)cc1 (stereo not given)	5	15	-1	-3	-11	.	.
CCOC(=O)[C@H]1[C@H]2COc3ccc(Br)cc3[C@@H]2N2C(=O)CN(Cc3ccc(F)cc3)C(=O)[C@@]12C	4	0	-1	-1	-2	.	.
Cn1c(=O)c(=O)n(C)c2cc(S(=O)(=O)N3CCN(Cc4ccc(F)cc4)CC3)ccc21	9	-1	.	.	.	.	.
Clc1ccc(-c2ccc(-c3nn4c(-c5ccco5)nnc4s3)o2)cc1	35*	0	0	0	-7	12	9.1*
Cc1cccc(C(=O)NC(=S)NNC(=O)c2ccccc2Cl)c1	9	10	0	-1	2	.	.
CC1(C(=O)NS(=O)(=O)c2cccc(Cl)c2)CCN1C(=O)CCc1ccc(Cl)cc1Cl (stereo not given)	54*	-14	0	1	-12	52*	16*
CCOc1cc(/C=C/c2ccc3cccc([N+](=O)[O-])c3n2)cc(Cl)c1O	41*	-8	3	0	-7	33	13*
C/C(=N\NC(=O)c1ccccc1)c1cc2cc([N+](=O)[O-])ccc2oc1=O	50*	-21	0	0	-10	44*	15*
O=C(O)CCc1ccc(-c2ccc(Cl)cc2)o1	3	-6	0	-1	-12	.	.
